# From PubChem BioAssay
# Experiments:
# [1] = test system: Human papillomavirus type 1a protein E7 (residues 44-93); test: small molecules binding HPV E7 44-93 – biochemical, small-molecule microarray, residues 44-93, 635 nm fluorescence, primary screen (AID 1108); conditions: fluorescence 635 nm, higher = more signal;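 also: E7 fragment applied at 1 µg/mL in TBST for 1 h at 4 C; score combines spot fluorescence with its signal to noise ratio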
# [2] = hepatitis C replication reporter changes, two-sided – Huh7 cells, luciferase reporter, HCV replication inhibitor project, primary screen (AID 1109); conditions: Huh7 HCV replicon luciferase reporter, 48 h; higher = more signal;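 also: huh7 hepatoma cells harbouring a luciferase neomycin HCV replicon reporter; luciferase luminescence as measure of HCV replicon replication; test concentration not given here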
# [3] = biological target: Left-right determination factor 2 (Homo sapiens) (UniProt O00292); test: small molecules binding LEFTY2 protein – biochemical, small-molecule microarray, 635 nm fluorescence scan, primary screen (AID 1110); conditions: higher = more signal
# [4] = biological target: Calmodulin-1 (Homo sapiens) (UniProt P0DP23); test: small molecules binding calmodulin-1 with EGTA – biochemical, small-molecule microarray, Cy5-labelled CALM1, profiling panel (AID 1111); conditions: Cy5-CALM1 binding fluorescence, higher = more signal;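 also: labelled calmodulin applied in Tris saline Tween buffer holding calcium plus EGTA and DTT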
# [5] = biological target: Calmodulin-1 (Homo sapiens) (UniProt P0DP23); test: small molecules binding Ca-loaded calmodulin-1 – biochemical, small-molecule microarray, Cy5-labelled CALM1, plus calcium, artefact control for SMM control-protein annotation, profiling panel (AID 1112); conditions: Cy5-CALM1 binding fluorescence, higher = more signal;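 also: score merges spot fluorescence with signal to noise from triplicate slides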
# [6] = probe aWnt5a binding to arrayed compounds – biochemical, biotinylated probe, 635/667 nm fluorescence, primary screen (AID 1113); conditions: small-molecule microarray, higher = more signal;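 also: score merges 667 nm fluorescence intensity with signal-to-noise per printed feature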
# [7] = probe aShh binding to arrayed compounds – biochemical, biotinylated probe, 635/667 nm fluorescence, primary screen (AID 1114); conditions: small-molecule microarray, higher = more signal;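 also: probe is biotin-labelled aShh protein from a stem cell growth factor screen; measures binding of labelled protein to compounds printed on the slide; score merges feature fluorescence at 667 nm with signal-to-noise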
# [8] = probe aNog binding to arrayed compounds – biochemical, biotinylated probe, 635/667 nm fluorescence, primary screen (AID 1115); conditions: small-molecule microarray, higher = more signal;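 also: probe is biotinylated aNog protein used at 0.15 µg/mL for 1 h at 4 C; z-score combines 667 nm fluorescence of each spot with its signal to noise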
# [9] = biological target: Torsin-1A-interacting protein 1 (Homo sapiens) (UniProt Q5JTV8); test: compound microarray binding of lysate hLAP1 – cell lysate, small-molecule microarray, COS7 lysate, 635/667 nm fluorescence, primary screen (AID 1116); conditions: 635 nm fluorescence, higher = more signal
# [10] = biological target: Alpha-bungarotoxin (Bungarus multicinctus) (UniProt P60615); test: compounds binding labelled alpha-BTX control protein – biochemical, small-molecule microarray, Alexa647 label, 635/667 nm fluorescence, artefact control for SMM control protein annotation, profiling panel (AID 1117); conditions: alpha-BTX-A647 binding fluorescence, higher = more signal
# Chain of Alpha-bungarotoxin (Bungarus multicinctus) (P60615 whole entry, looked up): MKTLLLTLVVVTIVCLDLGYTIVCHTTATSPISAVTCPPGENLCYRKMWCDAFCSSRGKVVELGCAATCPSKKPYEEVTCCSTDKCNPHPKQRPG
# Chain of Torsin-1A-interacting protein 1 (Homo sapiens) (Q5JTV8 whole entry, looked up): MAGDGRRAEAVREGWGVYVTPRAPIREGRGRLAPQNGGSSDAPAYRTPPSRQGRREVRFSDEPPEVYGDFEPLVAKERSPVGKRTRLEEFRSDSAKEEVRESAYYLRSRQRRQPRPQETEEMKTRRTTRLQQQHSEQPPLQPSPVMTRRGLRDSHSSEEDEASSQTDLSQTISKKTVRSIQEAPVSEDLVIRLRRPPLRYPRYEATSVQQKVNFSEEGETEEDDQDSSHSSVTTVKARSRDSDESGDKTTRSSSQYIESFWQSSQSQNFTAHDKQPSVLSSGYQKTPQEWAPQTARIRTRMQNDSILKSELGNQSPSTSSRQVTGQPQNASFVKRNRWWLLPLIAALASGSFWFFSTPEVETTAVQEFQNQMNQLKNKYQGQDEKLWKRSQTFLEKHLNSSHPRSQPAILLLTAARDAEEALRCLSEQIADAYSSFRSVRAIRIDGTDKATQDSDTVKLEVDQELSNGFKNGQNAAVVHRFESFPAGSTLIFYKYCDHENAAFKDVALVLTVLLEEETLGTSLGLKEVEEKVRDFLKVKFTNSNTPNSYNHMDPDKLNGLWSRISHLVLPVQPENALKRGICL
# Chain of Left-right determination factor 2 (Homo sapiens) (O00292 whole entry, looked up): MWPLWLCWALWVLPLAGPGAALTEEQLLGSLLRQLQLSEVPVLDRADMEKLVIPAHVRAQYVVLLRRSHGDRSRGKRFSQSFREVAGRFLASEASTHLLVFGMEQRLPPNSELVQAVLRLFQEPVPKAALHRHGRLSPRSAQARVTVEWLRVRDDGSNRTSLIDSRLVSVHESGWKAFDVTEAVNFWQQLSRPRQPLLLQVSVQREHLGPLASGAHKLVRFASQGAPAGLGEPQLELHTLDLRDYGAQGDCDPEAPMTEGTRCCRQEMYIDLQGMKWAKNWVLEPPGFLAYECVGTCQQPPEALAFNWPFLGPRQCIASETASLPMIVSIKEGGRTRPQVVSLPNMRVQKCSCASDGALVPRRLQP
SMILES,composite z-score [1],z-score [2],composite z-score [3],composite z-score [4],composite z-score [5],composite z-score [6],composite z-score [7],composite z-score [8],composite z-score [9],composite z-score [10]
CCN1C(=O)[C@H]2[C@H]3[C@H](O)[C@H](O)CC(=NOCC=C(C)CCC=C(C)C)[C@H]3CC[C@H]2C1=O,0.614,-0.504,1.01,-1.01,-2.13,-0.0704,-0.0626,0.161,0.507,-0.476
CCOC(=O)NN=C1C[C@@H](O)[C@@H](O)[C@@H]2[C@@H]3C(=O)N(CC)C(=O)[C@@H]3CC[C@@H]12,0.788,-0.161,0.651,-0.21,-0.264,-0.118,-0.0977,-0.213,0.197,0.595
CCOC(=O)NN=C1C[C@@H](O)[C@@H](O)[C@@H]2[C@@H]3C(=O)N(C(C)(C)C)C(=O)[C@@H]3CC[C@@H]12,-0.772,-0.529,0.45,-0.671,-1.54,-0.278,-0.75,0.154,-0.48,-0.772
C[C@H]1Cc2c(-c3ccccc3)nc3c(c2CO1)CN(CCOc1ccccc1)CC3,1.33,-0.56,0.945,0.491,-0.416,-0.0203,0.147,-0.0172,0.0704,0.269
CCCNC(=O)OC[C@H]1O[C@H](CCON=C2[C@H]3CCn4c(=O)n(-c5ccccc5)c(=O)n4[C@H]3[C@H](O)[C@@H]3O[C@H]23)C=C[C@@H]1Oc1ccc(OC)cc1,0.252,-4.4,0.292,-1.01,-0.661,-0.0944,0.0062,-0.124,-0.0551,0.134
CCOC(=O)NN=C1C[C@@H](O)[C@@H](O)[C@@H]2[C@@H]3C(=O)N(C4CCCCC4)C(=O)[C@@H]3CC[C@H]12,0.0361,-0.314,0.511,-0.101,-0.469,-0.128,0.199,-0.245,0.217,-0.177
Cc1ccc(S[C@]2(C(=O)O)CC(=O)N(Cc3ccccc3)[C@@H]2c2ccc(CO)cc2I)cc1,0.34,-1.45,-0.891,-0.0405,-0.0584,-0.118,-0.206,-0.409,-0.192,0.823
CC(C)=CCCC(C)=CCON=C1[C@H]2CCn3c(=O)n(C)c(=O)n3[C@H]2[C@H](O)[C@@H]2O[C@H]12,1.32,-0.621,0.692,-0.257,-0.845,0.188,0.131,-0.0146,1.2,-0.0134
CCOC(=O)[C@H](Cc1ccccc1)NC(=O)CCC1CC(OC(=O)NCc2ccc3c(c2)OCO3)CC2(CCCC(COC(=O)NCC3CCCCC3)O2)O1 (stereo not given in full),1.31,-0.443,0.617,0.433,-0.135,-0.0179,-0.299,-0.167,0.517,0.629
COc1cccc([C@H]2Oc3ccc(OC)cc3C(=NOC(C)CN3CCCc4nc(C)c(C)cc43)[C@@H]2O)c1 (stereo not given in full),-0.508,-1.12,0.37,-0.789,-0.582,-0.0286,0.151,-0.135,0.74,-0.618
CN1C(=O)C2C(C1=O)C1C=C(CCCO)C2C(c2ccc(CN3CCCC3)cc2)N1C (stereo not given),-0.0161,-0.259,0.175,-0.573,-0.0923,-0.148,-0.273,0.171,0.0993,0.0035
